From PubChem BioAssay AID2653 (National Center for Advancing Translational Sciences (NCATS), 2010)
Inconclusive results are not listed. Active and inactive are the calls of the source. Calls follow the shape of the dose curve; as a rule, active = well fitted curve in the direction sought with a large enough effect; inconclusive = small, poorly fitted or top-dose-only effect, or another doubt; inactive = no such curve, though single readings can be large or run the other way.

Assay: Secondary Assay for Activators of Human Pyruvate Kinase M2 isoform - Cell Titer Glo Cytotoxicity for Probe SAR
Conditions: HeLa viability, CellTiter-Glo ATP luminescence, 24 h; series mostly up to 58.2 µM
Summary of the method: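 HeLa cells, 500 per well, plated 24 h then exposed to compound 24 h at 37 C. Total ATP by CellTiter-Glo luminescence after 10 min at room temperature; doxorubicin control.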

Structure (SMILES) | outcome
O=C1CCc2cc(S(=O)(=O)Nc3ccc4ncccc4c3)ccc2N1 | inactive
CN(C)c1cccc(S(=O)(=O)N2CCN(S(=O)(=O)c3ccc4c(c3)OCCO4)CC2)c1 | inactive
O=C1c2ccccc2C(=O)N1c1cccc(O)c1 | inactive
Cc1cc(C)n2c(Nc3ccccc3)c(-c3ccc(C)o3)nc2n1 | inactive
Cc1ccc(NS(=O)(=O)c2ccc3c(c2)CCC(=O)N3)cc1F | inactive
Cn1c2cc(S(C)=O)sc2c2cnn(Cc3cccc(O)c3)c(=O)c21 (configuration not stated) | inactive
COc1cccc(N2C(=O)c3ccccc3C2=O)c1 | inactive
Cc1ccc(Cl)cc1NS(=O)(=O)c1cc2c(cc1F)NC(=O)CC2 | inactive
O=C1c2ccccc2C(=O)N1c1ccc(O)cc1 | inactive
Fc1ccccc1-c1ccc(-c2nc3ccc(Cl)cn3c2Nc2ccc(Cl)cc2)o1 | inactive
O=C1c2ccccc2C(=O)N1C1CCCCC1 | inactive
O=C1NS(=O)(=O)c2ccccc21 | inactive
